Calls of active or inactive are those of the source.
Columns and labels:
Albumin (Bos taurus) = Albumin (Bos taurus) (UniProt P02769); test: compounds binding labelled BSA control protein – biochemical, small-molecule microarray, Alexa647 label, 635/667 nm fluorescence, artefact control for SMM control protein annotation, profiling panel (AID 1118); details: BSA-A647 binding, fluorescence 635 nm, higher = more signal;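 also: score merges 667 nm emission intensity and signal-to-noise per printed compound spot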
[1] = probe aXIP binding to arrayed compounds – biochemical, NeuroSMM set, 635/667 nm fluorescence, primary screen (AID 1119); details: small-molecule microarray, higher = more signal, called active from +8 up or from −8 down;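 also: probe is the protein aXip251-270 applied at 1 µg/mL to compound-printed slides; binding of probe to printed compounds measured as 667 nm fluorescence plus signal to noise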
[2] = probe aNOTCH3 binding on compound microarray – biochemical, small-molecule microarray, 635/667 nm fluorescence, primary screen (AID 1120); details: higher = more signal;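 also: probe is a biotin-tagged antibody raised against NOTCH3 rather than NOTCH3 protein; score merges spot fluorescence near 667 nm with spot signal to noise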
[3] = probe aNOTCH2 binding on compound microarray – biochemical, small-molecule microarray, 635/667 nm fluorescence, primary screen (AID 1121); details: higher = more signal;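 also: score merges feature fluorescence read at 667 nm with its signal to noise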
[4] = biological target: Carbonic anhydrase 2 (Homo sapiens) (UniProt P00918); test: compounds binding carbonic anhydrase 2 – biochemical, small-molecule microarray, Alexa647-labelled CAII, profiling panel (AID 1122); details: CAII-A647 binding fluorescence, higher = more signal
[5] = COS7 lysate on small-molecule microarray, probe aHis, 635 nm (AID 1123); details: COS7 cell lysate, fluorescence, higher = more signal;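 also: z-score combines 667nm fluorescence intensity with signal-to-noise per printed compound spot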
[6] = probe aLAP1 signal on lysate-treated microarray – cell lysate, small-molecule microarray, COS7 lysate, primary screen (AID 1124); details: probe aLAP1, fluorescence, higher = more signal;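 also: lysate comes from COS7 cells expressing LAP1 and is applied at 0.3 µg/mL; score merges spot fluorescence near 667 nm with signal-to-noise over triplicate slides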
Sam68 (KHDRBS1) = test: compounds binding KHDRBS1 protein – biochemical, small-molecule microarray, 635 nm fluorescence, primary screen (AID 1125); details: higher = more signal;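 also: score merges 667 nm channel intensity with signal to noise over triplicate slides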
[7] = test system: Chordin-like protein 2 (CHRDL2); test: compounds binding chordin-like 2 – biochemical, small-molecule microarray, 635 nm fluorescence, primary screen (AID 1126); details: fluorescence 635 nm, higher = more signal;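 also: printed compound slides probed with Chrdl2 protein at 4 µg/mL for 1 h at 4 C; score merges 667 nm emission intensity with signal to noise over three replicate slides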
[8] = biological target: Concanavalin-A (Canavalia ensiformis) (UniProt P02866); test: compounds binding concanavalin A lectin – biochemical, small-molecule microarray, Alexa647 label, 635 nm, artefact control for SMM control protein annotation, primary screen (AID 1127); details: ConA-A647 binding fluorescence, higher = more signal;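 also: z combines 667 nm emission intensity with signal-to-noise across three replicate slides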
[9] = compounds binding Alexa647 anti-His antibody – biochemical, small-molecule microarray, 635 nm fluorescence, artefact control for SMM control protein annotation, primary screen (AID 1128); details: higher = more signal;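 also: score merges feature fluorescence with signal-to-noise for each printed compound spot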
[10] = test system: Human papillomavirus type 1a E7 protein (residues 1-88); test: HPV1a E7 small-molecule binders, primary screen, biochemical, small-molecule microarray, residues 1-88, 635 nm (AID 1129); details: small-molecule microarray binding, fluorescence 635 nm; higher = more signal
[11] = biological target: Focal adhesion kinase 1 (Homo sapiens) (UniProt Q05397); test: PTK2 protein binding on printed compound slides – biochemical, small-molecule microarray, 635/667 nm fluorescence, BSA, DTT, primary screen (AID 1130); details: 635 nm fluorescence, higher = more signal;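 also: composite of spot emission at 667 nm and signal to noise over triplicate slides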
[12] = test system: Fibrinogen (Alexa647-labelled); test: Alexa647-fibrinogen binding to printed small molecules – biochemical, small-molecule microarray, 635/667 nm fluorescence, artefact control for SMM control-protein annotation, profiling panel (AID 1131); details: fibrinogen-A647 binding fluorescence, higher = more signal;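 also: z-score merges 667 nm fluorescence with per-spot signal-to-noise over triplicate slides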
[13] = biological target: Follistatin (Homo sapiens) (UniProt P19883); test: FST protein binding to printed compounds – biochemical, small-molecule microarray, 635/667 nm fluorescence, primary screen (AID 1132); details: 635 nm fluorescence, higher = more signal
[14] = biological target: Fibroblast growth factor 2 (Homo sapiens) (UniProt P09038); test: basic fibroblast growth factor binding to printed compounds – biochemical, small-molecule microarray, 635/667 nm fluorescence, primary screen (AID 1133); details: FGF2, fluorescence 635/667, higher = more signal
[15] = JC-1 mitochondrial potential readout, lung cancer cells – cell-based, A549, JC-1 fluorescence, basal, 24 h, 100 nL, profiling panel (AID 1138); details: higher = more signal;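 also: A549 lung adenocarcinoma cells under basal conditions with no added stimulus; test concentration not given here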
Lefty1 = Lefty1 protein binding to printed compounds – biochemical, small-molecule microarray, 635/667 nm fluorescence, primary screen (AID 1139); details: fluorescence 635/667, higher = more signal
[16] = test system: wheat germ agglutinin (Triticum aestivum), Alexa647-labelled; test: Alexa647-WGA lectin binding to printed small molecules – biochemical, small-molecule microarray, 635/667 nm fluorescence, artefact control for SMM control-protein annotation, profiling panel (AID 1140); details: WGA-A647 binding, 635 nm fluorescence, higher = more signal;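 also: score merges 667 nm feature emission with signal to noise over triplicate slides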
[17] = biological target: Luciferin 4-monooxygenase (Photinus pyralis) (UniProt P08659); test: inhibition of purified Photinus pyralis luciferase – biochemical, luminescence, purified enzyme, 2006 set, primary screen (AID 1141); details: purified firefly luciferase, SteadyGlo luminescence, 30 min; higher = more signal, called active from +8 up or from −8 down;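 also: cell-free assay with purified firefly luciferase at 100 ng per well in PBS; test concentration not given here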
Luciferin 4-monooxygenase (Photinus pyralis), sequence (P08659 whole entry, looked up): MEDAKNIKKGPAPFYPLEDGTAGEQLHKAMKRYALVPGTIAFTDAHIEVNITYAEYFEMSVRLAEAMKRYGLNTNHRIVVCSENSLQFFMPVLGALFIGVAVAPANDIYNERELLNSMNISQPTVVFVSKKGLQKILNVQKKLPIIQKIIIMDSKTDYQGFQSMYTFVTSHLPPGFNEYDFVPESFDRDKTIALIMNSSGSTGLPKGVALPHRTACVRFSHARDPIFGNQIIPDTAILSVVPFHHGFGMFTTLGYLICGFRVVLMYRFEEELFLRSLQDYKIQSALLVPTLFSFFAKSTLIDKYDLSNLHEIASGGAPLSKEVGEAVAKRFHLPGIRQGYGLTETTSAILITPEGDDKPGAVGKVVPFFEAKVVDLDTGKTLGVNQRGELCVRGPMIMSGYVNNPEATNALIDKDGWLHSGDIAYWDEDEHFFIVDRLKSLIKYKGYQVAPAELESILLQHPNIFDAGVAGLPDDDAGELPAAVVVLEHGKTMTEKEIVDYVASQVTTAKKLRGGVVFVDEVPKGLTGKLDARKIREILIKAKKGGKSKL

Fibroblast growth factor 2 (Homo sapiens), sequence (P09038 whole entry, looked up): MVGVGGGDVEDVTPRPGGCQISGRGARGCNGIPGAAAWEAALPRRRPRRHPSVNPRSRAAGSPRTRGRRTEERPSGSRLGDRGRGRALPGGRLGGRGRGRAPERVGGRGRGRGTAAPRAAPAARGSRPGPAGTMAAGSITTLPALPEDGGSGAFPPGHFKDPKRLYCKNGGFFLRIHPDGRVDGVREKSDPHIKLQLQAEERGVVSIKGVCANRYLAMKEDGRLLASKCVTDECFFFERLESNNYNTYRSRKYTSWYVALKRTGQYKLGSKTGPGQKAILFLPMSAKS
Concanavalin-A (Canavalia ensiformis), sequence (P02866 whole entry, looked up): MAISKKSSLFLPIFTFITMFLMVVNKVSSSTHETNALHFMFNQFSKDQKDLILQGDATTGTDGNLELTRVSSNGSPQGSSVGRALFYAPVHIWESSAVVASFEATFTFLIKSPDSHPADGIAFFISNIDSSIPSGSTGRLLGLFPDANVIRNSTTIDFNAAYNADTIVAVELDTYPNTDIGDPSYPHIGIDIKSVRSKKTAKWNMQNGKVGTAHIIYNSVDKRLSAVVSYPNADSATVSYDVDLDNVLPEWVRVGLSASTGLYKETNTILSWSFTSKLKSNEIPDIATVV
Focal adhesion kinase 1 (Homo sapiens), sequence (Q05397 whole entry, looked up): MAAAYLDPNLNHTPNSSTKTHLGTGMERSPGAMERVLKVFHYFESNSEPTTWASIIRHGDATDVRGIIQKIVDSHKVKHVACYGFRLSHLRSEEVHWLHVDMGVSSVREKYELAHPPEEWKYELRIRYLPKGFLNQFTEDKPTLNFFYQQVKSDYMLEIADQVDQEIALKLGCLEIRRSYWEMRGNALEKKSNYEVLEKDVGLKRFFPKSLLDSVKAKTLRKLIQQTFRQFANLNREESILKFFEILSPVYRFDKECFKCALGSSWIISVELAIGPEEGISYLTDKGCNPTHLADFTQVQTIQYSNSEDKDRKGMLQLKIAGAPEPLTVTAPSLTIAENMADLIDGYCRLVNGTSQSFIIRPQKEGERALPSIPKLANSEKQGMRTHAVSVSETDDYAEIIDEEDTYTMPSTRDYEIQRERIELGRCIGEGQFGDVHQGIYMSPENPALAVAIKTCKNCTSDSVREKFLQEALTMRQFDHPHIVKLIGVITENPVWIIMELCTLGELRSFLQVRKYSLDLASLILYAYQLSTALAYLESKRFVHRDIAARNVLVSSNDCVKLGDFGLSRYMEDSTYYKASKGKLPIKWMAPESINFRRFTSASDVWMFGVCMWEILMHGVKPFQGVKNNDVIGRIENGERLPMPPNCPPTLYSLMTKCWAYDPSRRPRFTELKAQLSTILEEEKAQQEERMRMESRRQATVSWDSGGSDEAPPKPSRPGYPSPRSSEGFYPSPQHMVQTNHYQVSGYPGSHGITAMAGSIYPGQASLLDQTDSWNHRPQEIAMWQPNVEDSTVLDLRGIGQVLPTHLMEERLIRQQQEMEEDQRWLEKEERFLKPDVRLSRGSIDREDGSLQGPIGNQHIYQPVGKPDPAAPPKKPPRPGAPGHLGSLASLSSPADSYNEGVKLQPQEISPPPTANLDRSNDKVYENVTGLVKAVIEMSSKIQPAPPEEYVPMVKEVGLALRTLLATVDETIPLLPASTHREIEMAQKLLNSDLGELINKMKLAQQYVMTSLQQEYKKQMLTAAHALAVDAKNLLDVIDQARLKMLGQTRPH
Follistatin (Homo sapiens), sequence (P19883 whole entry, looked up): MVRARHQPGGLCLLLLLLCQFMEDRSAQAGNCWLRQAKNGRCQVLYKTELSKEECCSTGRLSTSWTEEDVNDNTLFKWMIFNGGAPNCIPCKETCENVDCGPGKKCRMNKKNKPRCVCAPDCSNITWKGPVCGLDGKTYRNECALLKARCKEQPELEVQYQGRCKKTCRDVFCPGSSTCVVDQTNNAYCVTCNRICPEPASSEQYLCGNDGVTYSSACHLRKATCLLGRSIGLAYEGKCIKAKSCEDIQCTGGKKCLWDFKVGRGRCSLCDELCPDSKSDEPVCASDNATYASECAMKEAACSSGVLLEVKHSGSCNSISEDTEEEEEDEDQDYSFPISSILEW
Albumin (Bos taurus), sequence (P02769 whole entry, looked up): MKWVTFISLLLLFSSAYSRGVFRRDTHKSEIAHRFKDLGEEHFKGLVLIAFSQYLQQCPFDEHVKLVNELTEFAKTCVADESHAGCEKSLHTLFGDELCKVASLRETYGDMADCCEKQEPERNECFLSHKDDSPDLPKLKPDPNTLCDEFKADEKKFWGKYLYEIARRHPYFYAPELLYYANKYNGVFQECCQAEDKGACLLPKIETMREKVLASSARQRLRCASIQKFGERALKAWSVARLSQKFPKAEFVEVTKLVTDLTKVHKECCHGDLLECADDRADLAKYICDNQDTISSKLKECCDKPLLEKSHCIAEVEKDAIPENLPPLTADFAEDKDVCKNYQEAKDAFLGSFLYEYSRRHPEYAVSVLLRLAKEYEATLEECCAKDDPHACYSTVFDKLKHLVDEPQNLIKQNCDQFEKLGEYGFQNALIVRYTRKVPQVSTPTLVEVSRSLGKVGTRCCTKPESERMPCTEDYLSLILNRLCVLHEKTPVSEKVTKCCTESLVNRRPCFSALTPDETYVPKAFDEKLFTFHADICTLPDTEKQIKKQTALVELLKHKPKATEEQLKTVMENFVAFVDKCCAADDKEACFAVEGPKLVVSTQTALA

SMILES	composite z-score (Albumin (Bos taurus))	composite Z-score [1]	composite z-score [2]	composite z-score [3]	composite z-score [4]	composite z-score [5]	composite z-score [6]	composite z-score (Sam68 (KHDRBS1))	composite z-score [7]	composite z-score [8]	composite z-score [9]	composite z-score [10]	composite z-score [11]	composite z-score [12]	composite z-score [13]	composite z-score [14]	z-score [15]	composite z-score (Lefty1)	composite z-score [16]	z-score [17]
COc1cc2c(cc1OC)CN(C(=O)[C@H]1[C@@H]3C(=O)O[C@@H](c4ccccc4)[C@@H](c4ccccc4)N3[C@@H](c3ccc(O)cc3)[C@]13C(=O)Nc1ccc(C#CCNC(N)=O)cc13)CC2	-0.176	-0.136 (inactive)	0.0397	-0.165	0.169	0.103	0.523	-0.0579	0.702	0.212	-0.327	-0.0403	0.0099	-0.231	1.29	0.967	-0.73	0.669	0.344	0.8 (inactive)
CCCCCN1CC=CC23O[C@@H]4/C=C\CCCOC(=O)C4[C@H]2C(=O)N(C(CO)C(C)C)[C@@H]3C1=O (stereo not given in full)	1	0.586 (inactive)	-0.139	-0.14	0.819	-0.168	-0.12	-0.656	-0.718	-0.574	-0.208	-0.376	-0.295	-0.796	0.0945	-0.603	-0.46	0.418	0.869	0.451 (inactive)
COCCOC(=O)N1C(=O)[C@@]2(c3cc(C#CCCO)ccc31)[C@H](c1ccc(OCCO)cc1)N1[C@H](c3ccccc3)[C@H](c3ccccc3)OC(=O)[C@H]1[C@@H]2C(=O)N1CCN(c2ncccn2)CC1	0.679	-0.114 (inactive)	0.162	-0.161	0.31	2.03	0.602	1.29	0.718	1.15	1.05	1.18	0.307	0.756	1.3	1.32	-1.04	1.37	0.624	-0.836 (inactive)
C[N+](C)(C)CCCCNC(=O)[C@H]1C[C@H]2C(=O)N[C@@H](Cc3ccccc3)C(=O)N2[C@H]1c1ccc(O)cc1	-1.16	0.474 (inactive)	-0.0343	-0.167	0.358	0.396	0.0021	0.247	1.05	0.274	1.94	-0.304	-0.452	0.451	1.34	0.971	0.079	0.985	0.496	-1.27 (inactive)
COC(=O)[C@@]1(Cc2ccc(F)cc2)[C@H]2c3cc(C(=O)N4CCCC4)n(Cc4ccc(C)o4)c3C[C@H]2CN1C(=O)c1ccccc1	0.469	0.157 (inactive)	0.28	0.354	0.546	1.95	0.137	-0.459	-0.549	0.851	1.69	1.07	1.05	0.952	0.4	-0.708	0.821	0.181	0.794	-13.4 (active)
O=C1OCC=C[C@H]2OC34C=CCN(CCN5CCOCC5)C(=O)[C@H]3N(CCCO)C(=O)[C@@H]4[C@@H]12 (stereo not given in full)	0.416	0.103 (inactive)	-0.206	-0.122	-0.0692	0.357	-0.126	0.356	0.0732	0.551	0.314	0.323	0.574	0.38	0.216	-0.344	-0.798	0.606	0.114	-0.206 (inactive)

Source: PubChem BioAssay
